# Source: PubChem
# PostGolgi ctrl: growth of the yeast control strain, post-Golgi counter-screen; efflux-deficient yeast background strain, growth absorbance A615, 16 h; inhibition, % at 10 µM; 98,000 compounds, 5% hits; AID 738
# D1 mod: allosteric modulators of human D1 dopamine receptor; P21728; HEK293 D1, CRE-luciferase, dopamine EC30 potentiation; actives deviate in either direction; B-score at 10 µM; 58,000 compounds, 5.9% hits; AID 641;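 active = luminescence count or its row- and column-corrected plate score outside the 99.7% band of the plate's sample wells, on either side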
# Target sequence (P21728 whole entry, looked up): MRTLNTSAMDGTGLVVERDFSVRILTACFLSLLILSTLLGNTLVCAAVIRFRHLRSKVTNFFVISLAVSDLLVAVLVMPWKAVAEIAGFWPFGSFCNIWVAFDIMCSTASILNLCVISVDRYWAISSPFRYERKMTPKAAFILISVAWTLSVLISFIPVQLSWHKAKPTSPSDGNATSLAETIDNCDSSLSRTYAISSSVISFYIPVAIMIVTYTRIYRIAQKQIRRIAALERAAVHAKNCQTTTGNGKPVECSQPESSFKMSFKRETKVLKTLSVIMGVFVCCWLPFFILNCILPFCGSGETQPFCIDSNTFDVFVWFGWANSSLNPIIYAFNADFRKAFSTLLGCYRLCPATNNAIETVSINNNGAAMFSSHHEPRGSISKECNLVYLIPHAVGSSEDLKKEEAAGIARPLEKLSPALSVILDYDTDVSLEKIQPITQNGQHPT
# PLAP act: activators of human placental alkaline phosphatase | activation fold at 20 µM | purified PLAP enzyme, luminescent substrate read-out; active compounds read high | 96,000 compounds, 1.2% hits | P05187; in the data active = activation fold above about 2
# Cav32 inh: inhibitors of human Cav3.2 T-type calcium channel | O95180 | Cav3.2-expressing cells, Fluo-4 calcium fluorescence FDSS; active compounds read low | B-score at 10 µM | 100,000 compounds, 4% hits | AID 449739;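 active = single-dose well whose peak fluorescence ratio is a statistical outlier from its plate by either plate-standardised score or position-corrected B-score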
# PostGolgi yeast: growth inhibition of a yeast mutant, post-Golgi transport screen. post-Golgi transport phenotypic cell assay. inhibition, % at 10 µM. 98,000 compounds, 0.9% hits. AID 739;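 note: yeast cells grown in 1536-well plates; yeast grown about 18 h at 30C before absorbance read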
# hDAT+cocaine: changed human dopamine transporter uptake under cocaine IC80; Q01959; B-score at 10 µM; 110,000 compounds, 1.3% hits; LLC-PK1 hDAT cells, [14C]-dopamine uptake with cocaine IC80; actives deviate in either direction;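 active = Z score or B-score, a plate-position-corrected score, falls beyond the plate's 99.7% confidence bounds, in either direction; inactive = both scores lie inside the 99.7% bounds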;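 note: scored against the spread of the other compound wells on the same plate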
# An asterisk follows results filed as active; · = no result shown. Sampled rows, rich in hits. Any-hit rate of the full collection: about 12%. Cut-off read from the data, not from the text of the source, unless noted: active = inhibition above about 30%; inactive = the rest.
SMILES,PostGolgi ctrl,D1 mod,PLAP act,Cav32 inh,PostGolgi yeast,hDAT+cocaine
CCC(C(=O)Nc1cccc(C(F)(F)F)c1)c1ccccc1 (stereo not drawn),23,·,0.8,-6.8*,-5,-0.71
N#Cc1c(-c2ccccc2)ccnc1Oc1ccccc1,8,·,1,0.81,-6,0.56
CC[C@@H](C)C(N)c1cn([C@@H](CCC(=O)O)C(=O)N2CCNCC2)nn1 (stereo partly drawn),·,·,·,0.17,·,-0.44
COCC(=O)N(C)c1nnc(-c2cnc(C)cn2)s1,12,-0.51,1,-0.37,5,-1.5
COc1ccccc1NC(=O)CSc1nnc(Cc2ccccc2)o1,10,-0.012,1,0.36,-4,0.41
COC(=O)C1C(=O)C2=C(CC1C)NC(C)=C(C(=O)OCc1ccc(OC)cc1)C2c1ccc(C)o1 (stereo not drawn),4,-0.82,1.5,-2.6,-3,2.9
CC(C)Nc1nc(SCC(N)=O)nc(N2CCOCC2)n1,10,·,0.8,0.53,-5,-0.041
Cn1c(C(=O)N2CCCC(C(=O)NCCc3ccccc3)C2)cc2sccc21 (stereo not drawn),5,-0.48,1.6,0.14,26,-0.94
CCOC(=O)C1CCN(Cc2ccc(Cl)c(Cl)c2)CC1,7,·,2*,-0.37,7,0.11
O=c1[nH]c2ccc(Cl)cc2c(-c2ccccc2)c1SC(=S)N1CCCCC1,23,·,1.6,0.2,4,3.4*
CCN(CC)S(=O)(=O)c1ccc(C(=O)NCc2n[nH]c(=S)n2Cc2ccccc2)cc1,-4,·,1.1,-4.1*,3,0.75
OCCCc1nc2n(n1)C(c1ccccc1)C=C(c1ccc(F)cc1)N2 (stereo not drawn),6,0.077,·,0.011,1,1.6
CC(C)c1ccc(NC(=O)C2CC(=O)N=C(N)S2)cc1 (stereo not drawn),-9,0.19,1.5,0.17,3,0.091
COc1ccc(C2c3c(oc4ccc(F)cc4c3=O)C(=O)N2CCN2CCOCC2)cc1OC (stereo not drawn),·,-0.044,·,·,·,·
CCn1c(C(=O)N2CCc3ccccc3C2)cc2sccc21,8,-0.8,1.4,-5.6*,2,1.1
Oc1ccc(/C=N/NC2=NCCCCC2)cc1,7,·,0.9,0.91,-6,0.96
CCOC(=O)CN1C(=O)C(Sc2n[nH]c(-c3ccc(O)cc3)n2)CCc2ccccc21 (stereo not drawn),13,·,1.1,-6.5*,2,0.95
COc1cc(OC)cc(C(=O)Nc2cccc(N3CCCC3)c2)c1,8,-0.66,1,0.062,-3,-1.1
COC(=O)c1ccc(CSc2nc3ccccc3c(=O)n2CC(C)C)o1,27,·,1,-4.7*,-1,-0.12
CCOC(=O)C1=C(C)N(Cc2ccccc2)C(=O)NC1c1ccc(OC)cc1 (stereo not drawn),22,·,1,-5.8*,-2,-0.11
CCOc1ccc(NC(=O)c2cccc3c2C(=O)N(Cc2cccnc2)C3)cc1,32*,1.8,1.1,0.79,-4,-0.31
CCC(NC(=O)Nc1nnc(C(F)(F)F)s1)(C(F)(F)F)C(F)(F)F,17,-0.45,1,-7.8*,-4,-3.3*
COc1ccc(C(=O)N2CCC(=O)N(C(CO)Cc3ccccc3)CC2)cc1 (stereo not drawn),·,·,·,0.072,·,0.32
CC(C(=O)Nc1ccccc1-c1ccccc1)N1CCN(C(=O)c2ccco2)CC1 (stereo not drawn),·,0.48,·,·,·,·
CCc1cc(/C(Cc2ccccn2)=N\O)c(O)cc1O,3,·,1,-1.5,1,0.21
SMILES,PostGolgi ctrl,D1 mod,PLAP act,Cav32 inh,PostGolgi yeast,hDAT+cocaine
CC(C)CC(NC(=O)C(Cc1ccc(OCc2ccccc2)cc1)NC(=O)OC(C)(C)C)C(N)=O (stereo not drawn),9,·,1.8,-4.8*,0,0.082
Clc1ccc(SCc2nc3ccccc3[nH]2)cc1,5,·,1.1,-4.5*,1,-0.23
Cc1ccc(-c2csc(N(C)C(=O)c3c(C)nn(-c4ccccc4)c3Cl)n2)cc1,2,·,1.4,1.7,13,0.66
Cc1ccc(OCCn2c(C3CC(=O)N(Cc4ccccc4)C3)nc3ccccc32)cc1 (stereo not drawn),13,·,1.5,-7.3*,8,1.5
COc1ccc2c(c1)c(=O)oc1cc(OCC(=O)N3CCCC(C)C3)ccc12 (stereo not drawn),59*,0.58,1.3,·,5,-2.5*
COc1cccc2c1C(=O)c1c(O)c3c(c(O)c1C2=O)C[C@@](O)(C(=O)CO)C[C@@H]3O[C@H]1C[C@H](N)[C@H](O)[C@H](C)O1,·,-2.3,·,-5.7*,·,-1.7
COc1ccc(CN2C(=O)c3cccnc3C2Nc2ccc(C)cc2)cc1 (stereo not drawn),16,·,1.6,-1.4,8,-0.0066
CC1CCN(CC(=O)Nc2cccc([N+](=O)[O-])c2)CC1,1,·,0.9,0.11,1,-2.8*
Cc1ccc(S(=O)(=O)N(CC(=O)NCCSc2ccccn2)c2cc(C)cc(C)c2)cc1,2,·,1.1,-6.4*,-5,-0.44
CN(C(=O)CSc1ncccc1C(=O)O)c1ccccc1,6,-1.5,1,-3.5*,-1,-0.33
COc1ccc(-c2onc(C)c2-c2ccc(C(=O)OC(C)C)o2)c(O)c1,37*,1.7,1.3,-5.2*,0,0.055
COC(=O)c1c(C(=O)OC)c(-c2ccccc2)n2c1CCC2,9,·,1.1,1.5,4,-0.46
Cc1ccc(-c2nc3c(=O)n(C)c4ccccc4c3o2)cc1,77*,·,1.1,-0.66,11,-0.38
COc1cc(C2c3c(-c4ccccc4)n[nH]c3C(=O)N2c2ccccc2)ccc1O (stereo not drawn),7,3.8,2.2*,-1.1,-8,2.2
CCOc1cc(C(=S)N2CCCCC2)ccc1OS(=O)(=O)c1ccc(Cl)cc1,23,·,1,-5*,10,-0.26
Cc1ccc(C(=O)/C=C/Nc2ccc3c(c2)OCO3)cc1,-1,·,0.9,-0.8,-4,-0.062
Cc1ccc(C)c(N2CCN(C(=O)C3CCN(c4nc(C)cc(C)n4)CC3)CC2)c1,46*,-0.26,1.7,-5.6*,6,-0.21
C=CCn1c(C)cc(C(=O)CSc2nc3ccccc3o2)c1C,52*,-1.4,1.1,-1.1,-14,-0.85
Cc1ccc(/C(N)=N/OC(=O)N2CCOCC2)cc1,6,·,1,0.2,-5,-0.038
CC1=NN(C(=O)c2ccc(Cn3nc(C)cc3C)o2)C(O)(C(F)(F)F)C1 (stereo not drawn),-2,·,2.2*,0.45,7,-0.053
O=c1cc(NCc2ccco2)[nH]c(=O)n1-c1ccc(Br)cc1,37*,0.14,·,-0.056,5,0.44
CC(=O)OC1(C(F)(F)F)Oc2ccccc2NC1=O (stereo not drawn),44*,-1.3,1,-0.033,13,-0.79
CC1CCCN(C(=O)CSc2nnc3n(C4CCCC4)c(=O)c4ccccc4n23)C1 (stereo not drawn),5,1.1,1.5,1.7,-6,3.1*
O=C(NCCSc1c[nH]c2ccccc12)c1ccco1,6,0.028,0.8,-0.041,3,0.32
CC(C)Cn1c(=O)c(C(=O)NCc2ccccn2)c(O)c2ccccc21,31*,1.9,1.4,-4.7,-5,0.037
O=C(Nc1ccccc1C(=O)N1CCOCC1)c1noc2c1CCCC2,28,0.21,1.2,-0.059,-22,3*
